NPSR antagonist – qHTS Assay for Antagonists of the Neuropeptide S Receptor: cAMP Signal Transduction. Q6W5P4. CHO-NPSR cells, cAMP TR-FRET, antagonist mode. 1% of 220,000 active. Potency, µM (titrated, usually from 38.3 µM), inactives show at the highest dose activity change, negative = inhibition, usual class: inhibitors; further: potency means the concentration at half of the fitted maximal effect; on the % scale 0 is the no-effect control and ±100 the full control effect; nearly all actives have a fitted effect of over 50% in size
PTHR1 ag – qHTS for PTHR1 Agonists: Primary Screen. HEK293 GP2 PTHR1 cells, GloSensor cAMP luminescence, 1 h. Parathyroid hormone/parathyroid hormone-related peptide receptor (Homo sapiens), Q03431. 0.075% of 410,000 active. Potency, µM (series often up to 115 µM), inactives show at the top dose activation, usual class: activators; further: potency means the concentration at half of the fitted maximal effect; nearly all actives have a fitted effect of over 55% in size
Target sequence (Q03431 whole entry, looked up): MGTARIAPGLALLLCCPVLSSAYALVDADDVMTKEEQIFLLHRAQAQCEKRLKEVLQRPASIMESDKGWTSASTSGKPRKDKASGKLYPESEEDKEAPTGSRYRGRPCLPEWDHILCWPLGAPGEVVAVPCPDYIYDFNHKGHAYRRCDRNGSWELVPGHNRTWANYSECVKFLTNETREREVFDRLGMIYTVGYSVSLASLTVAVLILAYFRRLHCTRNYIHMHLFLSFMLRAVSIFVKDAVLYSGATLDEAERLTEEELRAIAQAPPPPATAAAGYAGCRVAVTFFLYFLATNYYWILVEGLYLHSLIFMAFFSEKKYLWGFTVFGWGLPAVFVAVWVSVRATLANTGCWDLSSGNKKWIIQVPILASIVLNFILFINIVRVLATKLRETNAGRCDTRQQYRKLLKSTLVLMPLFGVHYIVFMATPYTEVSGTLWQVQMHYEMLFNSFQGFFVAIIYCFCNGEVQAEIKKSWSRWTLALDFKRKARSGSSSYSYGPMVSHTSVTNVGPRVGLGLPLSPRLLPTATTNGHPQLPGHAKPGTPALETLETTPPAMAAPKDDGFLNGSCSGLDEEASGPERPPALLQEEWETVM
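HEK-293-derived GP2 cells expressing PTHR1 and a GloSensor cAMP reporter, 3,000/well, plated overnight, given luciferin plus IBMX (each 0.5 mM as added) for 1 h at 37 °C, then compound for 1 h at 37 °C. Luminescence was read after 15 min at room temperature.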
RXFP1 ag – qHTS Assay for Agonists of the Relaxin Receptor RXFP1. HEK293T-RXFP1 cAMP TR-FRET, 30 min; response scale: percent of porcine relaxin response, buffer zero. Potency, µM (series often up to 57.5 µM), inactives show at the top dose activation, hits mostly activators. 0.3% of 370,000 active; further: potency means the concentration at half of the fitted maximal effect; on the % scale 0 is the no-effect control and ±100 the full control effect; nearly all actives have a fitted effect of over 60% in size
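cAMP rise read by TR-FRET after 30 min, 37C compound exposure (up to 58 uM) in RXFP1-transfected HEK293 cells with Ro 20174 present. EC50 from Hill-equation fits, with 29 nM porcine relaxin as 100% and buffer as basal.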
RXFP1 antag – qHTS Assay for Antagonists of the Relaxin Receptor RXFP1; Relaxin receptor 1 (Homo sapiens), Q9HBX9; HEK293-RXFP1, relaxin-stimulated cAMP HTRF, 30 min; active compounds read low; activity change, negative = inhibition, % at 57.5 µM; 0.59% of 350,000 active; AID 1259400, 2018;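 active means activity change of -60% or lower, but not beyond a set lower limit; inconclusive means change between -60% and -40%, or beyond the set limit; inactive means change above -40%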; further: on the % scale 0 is the no-effect control and ±100 the full control effect
TSHR antag – Antagonists of the Thyroid Stimulating Hormone Receptor: HTS campaign. 0.2% of 330,000 active. activity change, negative = inhibition, % at 11.5 µM. TSHR-expressing cells, TSH-stimulated cAMP HTRF, 2 h; active compounds read low;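 active means activity change below a set negative limit, meaning inhibition stronger than a set level, cut at about -70% in these data; inconclusive means activity change between two set negative limits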; further: on the % scale 0 is the no-effect control and ±100 the full control effect
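TSHR-expressing cells, 200/well, pre-treated with compound, then stimulated with EC80 TSH (4nM final) for 2 hours at 37 deg C. cAMP measured by competitive HTRF: anti-cAMP cryptate antibody in lysis buffer plus cAMP-d2, read after 30 minutes at room temperature.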
TCR activator – Activators of T cell receptors: qHTS campaign | primary human leukocytes, anti-CD3, IL-2 HTRF, 48 h | Potency, µM (series often up to 9.22 µM), for inactives: at the top dose activation of IL-2 secretion, most hits filed as activators | 330,000 tested, under 10 active; further: % of control where 0% means no effect
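Human primary leukocytes + a-CD3 beads + cpd, 48 hr; IL-2 in supernatant by HTRF (ex 320nm / em 665nm). No co-stimulatory signal supplied.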
Numbers without * were called inactive; i = inactive; ? = inconclusive; . = no result given; ! = not confirmed by another sample; [ ] = dose if it differs, or a comment. Many of the other results were omitted from the sample, so hits are more common in it than they were. Unless noted, the call rests on the fitted dose curve; in most records, active means well fitted curve in the direction sought with a large enough effect; inconclusive means small, poorly fitted or top-dose-only effect, or another doubt; inactive means no such curve, though single readings can be large; an effect the other way counts as inactive or inconclusive.

SMILES	NPSR antagonist	PTHR1 ag	RXFP1 ag	RXFP1 antag	TSHR antag	TCR activator
N#C/C(=C1\SCC(c2ccccc2Cl)S1)n1ccnc1 (centres undefined)	.	.	.	17	.	.
O=C(NCCN1CCOCC1)c1c(O)nc2ccccn2c1=O	.	-23%	17%	-91*	2	-6%
Cc1ccc2nc(-c3cccnc3)cc(C(=O)N3CCN(c4ccc([N+](=O)[O-])cc4)CC3)c2c1	5µM*	i	3%	-19	-16	2%
O=c1c2ccccc2cnn1Cc1n[nH]c(=S)n1-c1ccc(F)c(Cl)c1	-12%	i	16µM*	5	28	2%
O=C(COc1ccccc1)Nc1nnc2n1CCS2	.	i	3%	3	.	.
Cc1ccccc1-n1nc(CO)c(C(=O)NCCc2ccccc2)n1	.	i	-2%	-14	.	.
COc1ccc(C(C(=O)NCc2ccccc2)N(C(=O)c2snc(C(N)=O)c2N)C2CCCC2)cc1 (centres undefined)	.	i	-5%	-12	6	4%
CCOc1ccc(S(=O)(=O)Nc2ccc(-c3ccc(OC)nn3)cc2)cc1	.	-26%	1%	-15	.	.
Cc1cccn2c(=O)cc(COc3ccc(NC(=O)c4cccc(F)c4)cc3)nc12	.	?	0%	7	.	.
Cc1ccc(S(=O)(=O)NC(Cc2ccccc2)C(=O)NN)cc1 (centres undefined)	.	-9%	1%	-3	-3	.
O=C1NC2CCCCN2C12CCN(CCCN1c3ccccc3CCc3ccc(Cl)cc31)CC2 (centres undefined)	.	.	.	-74*	.	.
Cc1cccc(N=C2NC(=O)/C(=C/C=C/c3ccco3)S2)c1C	-40%	i	1%	-77*	-2	1%[46.1 µM]
CN(C(=O)c1cncc(Br)c1)c1c(N)n(Cc2ccccc2)c(=O)[nH]c1=O	.	-12%	0%	-70*	-7	3%
O=C(NC(=S)Nn1cnc2c(cnn2-c2ccccc2)c1=O)c1ccc(Cl)cc1	3%	-27%	-1%	-72*	-5	15%[46.1 µM]
Nc1ccccc1-c1n[nH]c(=S)s1	?	-58%	28µM*	-14	-5	5%
Cc1ccc(-c2cc(C(=O)NCc3cnn(C)c3C)c3cc(Br)ccc3n2)cc1	?	-17%	28µM*!	7	7	-15%
CN1c2cc(Cl)ccc2-c2nc(SCC(=O)Nc3ccc(F)cc3F)ncc2S1(=O)=O	.	-15%	32µM*	1	.	.
COc1cc2[nH]c(=S)n(CCCN3CCOCC3)c(=O)c2cc1OC	-23%[46.1 µM]	?	0%	-68*	5	0%
O=C(NCCCc1ccccc1)c1nn(-c2ccccc2F)nc1CO	.	-12%	-4%	-25	.	.
CCC(=O)NC1=C(Cl)C(=O)C(NC(=O)CC)=C(Cl)C1=O	?	-56%	-1%	?	-86*	11%
S=C(Nc1ccccn1)c1ccccn1	2µM*	-17%	0%	-20	0	4%
CCCC(=O)OCCNc1cc(Sc2nccn2C)c2nonc2c1[N+](=O)[O-]	10µM*	i	10%	-81*	-93*	-4%[46.1 µM]
COc1cccc(/C=N/Nc2ncnc(Cl)c2N)c1O	-18%	i	3%	-39	-8	-4%[46.1 µM]
C#CC(=O)N(c1cc(OC)ccc1OC)C(C(=O)NC1CCCC1)c1cccs1 (centres undefined)	10µM*	-28%	0%	-1	-29	-2%
CCN1C(=O)c2ccccc2C1Nc1cccc(OCCN2CCCCC2)c1 (centres undefined)	.	.	.	-7	.	.
SMILES	NPSR antagonist	PTHR1 ag	RXFP1 ag	RXFP1 antag	TSHR antag	TCR activator
COc1ccc(S(=O)(=O)N2CCOCC2)cc1NC(=O)CSc1nnc2ccccn12	8%	.	3.5µM*	.	76	.
Cc1ccc(S(=O)(=O)Oc2cccc(/C=N/Nc3ccc(C(=O)O)cc3)c2)cc1	?	i	0%	-62*	-21	3%
O=C(c1ccc2c(c1)OCO2)N1CCN(S(=O)(=O)c2ccc(Cl)cc2)CC1	.	-40%	2%	7	-96*	-3%
Cc1cn([C@@H]2O[C@H](CO)[C@@H](O)[C@H]2F)c(=O)[nH]c1=O	.	.	.	-9	.	.
CC(=O)N1CCCc2cc(S(=O)(=O)N3CCN(c4ccc(F)cc4)CC3)ccc21	.	-37%	0%	-4	.	.
Cc1ccc(S(=O)(=O)NC(=O)Nc2ccc(N(C)C)cc2)cc1	.	-1%	-35%	?	-75*	67%
O=c1oc2ccccc2c(NC2CCCCC2)c1NS(=O)(=O)c1ccc(F)c(Cl)c1	.	i	1%	-63*	8	2%
COCC(C)N1C(=O)Cc2c1nc(N)c1c(N)nc(N3CCN(c4ccccc4F)CC3)c(C#N)c21 (centres undefined)	-29%	-19%	19%	-60*	-8	4%
O=C(O)c1cn(C2CC2)c2cc(Cl)c(F)cc2c1=O	.	.	.	-13	.	.
CCOc1ccc2nc(N3CCCC(C(=O)Nc4ccc(OC)c(Cl)c4)C3)sc2c1 (centres undefined)	.	-16%	1%	-20	.	.
Cc1ccc(NC(=O)CSc2nnc3c(n2)[nH]c2ccccc23)cc1	.	i	4%	-10	1	0%
O=C(CN1CCCc2ccccc21)N/N=C/c1c(O)ccc2ccccc12	-14%	-37%	0%	-61*	-15	4%[46.1 µM]
COc1ccc(CNC(=O)CSc2nc(-c3ccccc3)cc(-c3cccs3)c2C#N)cc1	10µM*	8%[57.5 µM]	28%	-7	-4	-1%
CC(=O)c1c(C)oc2c(Br)cc(NS(=O)(=O)c3ccc(Br)cc3)cc12	.	-23%	2%	.	.	.
C(=N\Nc1nc(-c2ccccc2)cs1)/c1ccco1	-15%	-39%	-2%	-15	-4	3%[46.1 µM]
CCOC(=O)c1c(CSC(=N)N)n(-c2ccc(C)cc2)c2cc(Br)c(OC(C)=O)cc12	10µM*	-29%	0%	.	12	-16%
Cc1ccc(-c2n[nH]c(=S)n2/N=C/C=C/c2ccccc2[N+](=O)[O-])cc1	?	-4%[57.5 µM]	2%	-29	-20	5%
